# ChEMBL document CHEMBL4808148, “HDAC6 screening dataset using tau-based substrate in an enzymatic assay yields selective inhibitors and activators” (2021)
# Values joined by “and” are separate entries in the source; they are usually repeats but may differ in a detail not shown here. Equal values may be shown once. The whole screen tested about 5,600 compounds, of which about 150 (2.7%) showed an effect of 50% or more. Shown is part of a subset that was picked to be rich in strong results.
# Assays:
# [1] = biological target: T1, Protein deacetylase HDAC6 (Homo sapiens) (UniProt Q9UBN7); conditions: at 10 µM
# T1 sequence (whole entry): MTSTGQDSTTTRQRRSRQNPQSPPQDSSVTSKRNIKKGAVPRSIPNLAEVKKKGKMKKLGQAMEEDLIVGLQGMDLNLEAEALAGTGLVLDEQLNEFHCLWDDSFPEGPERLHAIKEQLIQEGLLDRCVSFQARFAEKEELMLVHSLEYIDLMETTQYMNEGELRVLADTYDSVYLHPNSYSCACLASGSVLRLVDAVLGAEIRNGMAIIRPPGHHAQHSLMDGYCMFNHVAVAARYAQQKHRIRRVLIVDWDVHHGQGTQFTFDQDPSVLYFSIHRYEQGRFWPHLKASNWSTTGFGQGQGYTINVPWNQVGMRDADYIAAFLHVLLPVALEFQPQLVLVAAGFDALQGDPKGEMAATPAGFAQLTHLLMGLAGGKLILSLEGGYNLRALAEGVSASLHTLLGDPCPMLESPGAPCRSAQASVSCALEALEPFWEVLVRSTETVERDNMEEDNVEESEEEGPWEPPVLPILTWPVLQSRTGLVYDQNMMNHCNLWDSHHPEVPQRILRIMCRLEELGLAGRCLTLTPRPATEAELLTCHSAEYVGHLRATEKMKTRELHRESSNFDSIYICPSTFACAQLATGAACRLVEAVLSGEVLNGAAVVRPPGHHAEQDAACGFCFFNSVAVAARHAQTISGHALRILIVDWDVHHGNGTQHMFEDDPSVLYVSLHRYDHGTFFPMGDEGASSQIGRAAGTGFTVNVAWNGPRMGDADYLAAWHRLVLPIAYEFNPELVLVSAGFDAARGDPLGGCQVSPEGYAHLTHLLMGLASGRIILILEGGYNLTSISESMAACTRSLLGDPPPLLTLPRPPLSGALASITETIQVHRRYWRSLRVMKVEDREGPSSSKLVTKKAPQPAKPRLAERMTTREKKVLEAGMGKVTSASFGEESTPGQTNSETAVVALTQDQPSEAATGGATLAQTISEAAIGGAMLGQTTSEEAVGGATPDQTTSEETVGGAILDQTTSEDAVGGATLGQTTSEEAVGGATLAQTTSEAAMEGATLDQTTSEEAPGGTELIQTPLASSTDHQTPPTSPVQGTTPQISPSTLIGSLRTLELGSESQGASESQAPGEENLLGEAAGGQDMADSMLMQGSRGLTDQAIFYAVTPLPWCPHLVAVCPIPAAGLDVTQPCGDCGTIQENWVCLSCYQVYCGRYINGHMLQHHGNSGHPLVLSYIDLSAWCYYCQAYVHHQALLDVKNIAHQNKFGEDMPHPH
# [2] = biological target: Protein deacetylase HDAC6 (Homo sapiens) (UniProt Q9UBN7); conditions: at 10 µM; remark: listed apart in the source
Compound,inhibition [1],inhibition [2] [%]
Cc1cc(/C=c2/sc3nc4ccccc4n3c2=O)c(C)n1-c1ccccc1,-1.28%,–
N#Cc1cnc2c(Cl)cc(NCc3cn(CCN4CCCCCC4)nn3)cc2c1Nc1ccc(F)c(Cl)c1,-2.34%,–
CCC1OC(=O)CC(O)C(C)C(OC2OC(C)CC(N(C)C)C2O)C(CC=O)CC(C)C(=O)/C=C/C2(C)OC2C1C (stereo not drawn),10.6%,–
CNC(=O)c1ccccc1Nc1nc(Nc2ccc3c(c2OC)CCC[C@H](N2CCN(CCO)CC2)C3)ncc1Cl,83%,–
O=C(Nc1cccc(Cl)c1)c1ccccn1,97.2%,–
COc1cccc(-n2nc(C(=O)O)cc2-c2ccc(C3CCCCC3)c(Cl)c2)c1,1.57%,–
C=CC(=O)N1CCC[C@@H](n2nc(-c3ccc(Oc4ccccc4)cc3)c3c(N)ncnc32)C1,51%,–
CC(C)CCC[C@@H](C)[C@H]1CC[C@H]2[C@@H]3CCC4=CC(=NO)CC[C@]4(C)[C@H]3CC[C@]12C,4.46%,–
CCOC(=O)Nc1ccc(NCc2c(C)cc(C)cc2C)cc1N,-1.7%,–
CC(=O)OCC1=C(C(=O)O)N2C(=O)[C@@H](NC(=O)CS/C(=N/C(C)C)NC(C)C)[C@H]2SC1,-0.21%,–
CO/N=C(\C(=O)N[C@@H]1C(=O)N2C(C(=O)O)=C(C)CS[C@H]12)c1csc(N)n1,1.72%,–
CN1CCN(c2cccc(Nc3nc4c(-c5ccc(S(C)(=O)=O)cc5)cccn4n3)c2)CC1,-1.82%,–
Cc1[nH]c(/C=C2\C(=O)Nc3ccc(F)cc32)c(C)c1C(=O)NCCN1CCCC1,2.96%,–
O=C1c2cccc(O)c2C(=O)c2c(O)cc(CO)cc21,5.42%,–
CS(=O)(=O)Nc1ccc(-c2coc3cc(OCc4cccc(C(=O)O)c4)ccc3c2=O)cc1,57.5%,–
c1cc(-c2cnn3cc(-c4ccc(N5CCNCC5)cc4)cnc23)c2cccnc2c1,-3.93%,–
CC(C)(CCCCCC(O)CCCCCC(C)(C)C(=O)O)C(=O)O,1.13%,–
CC1CCC2C(C)(C)C3CC12CCC3(C)O (stereo not drawn),3.35%,–
O=C(O)c1cc(/N=N/c2ccc(O)c(C(=O)O)c2)ccc1O,95.1%,–
O=C(NN1C(=O)[C@@H]2[C@@H]3C=C[C@@H]([C@H]4C[C@@H]34)[C@@H]2C1=O)c1ccc(C(F)(F)F)cc1,3.03%,–

Compound,inhibition [1],inhibition [2] [%]
Cn1ncc2c(N3CCOCC3)nc(-c3cccc(O)c3)nc21,-1.99%,–
O=C(O)c1ccccc1S,-3.38%,–
Nc1ncnc2c1c(-c1cccc(OCc3ccccc3)c1)cn2[C@H]1C[C@H](CN2CCCC2)C1,8.87%,–
O=C(OCCO)c1ccccc1O,0.47%,–
CC(C)(C)c1ccc(O)cc1,-5.54%,–
O=[Si]=O.O=[Si]=O.O=[Si]=O.O=[Si]=O.[O]=[Mg].[O]=[Mg].[O]=[Mg],97.2%,–
Cc1oc2ccccc2c1CNC(=O)NCc1cccs1,2.62%,–
C[C@H]1NC(=O)NC1=O,0.16%,–
O=C(c1cc(S(=O)(=O)Nc2ccccc2F)c(F)cc1Cl)N1CCN2CCC[C@@H]2C1,-3.32%,–
C[N+](C)(C)[C@@H](Cc1c[nH]c(=S)[nH]1)C(=O)[O-],0.31%,–
"SEVELAMER HYDROCHLORIDE, CHEMBL1201492",–,-4.03
O=C(NCc1cccc(O)c1)Nc1nc(-c2ccncc2)cs1,-5.89% and -0.86%,–
c1cc(-c2cnn3cc(-c4ccc(OCCN5CCCCC5)cc4)cnc23)ccn1,60.7%,–
O=C(CNC(=O)c1ccc(Cl)cc1)NO,1.88%,–
O=C1C[C@@]2(C(=O)N1)C(=O)N(Cc1ccc(Br)cc1F)C(=O)c1cccn12,-2.35%,–
CN1C(=O)C(N2CCCCC2)S/C1=C\C(=O)O (stereo not drawn),0.03%,–
CSc1nc2ccc3nc(NC(=O)C(c4ccccc4)c4ccccc4)sc3c2s1,-1.3%,–
CCOC(=O)Nc1nc2ccccc2[nH]1,20.3%,–
COc1cc(NC(=O)c2ccccn2)ccc1Cl,94.4%,–
CC(C)(S)C(=O)N[C@@H](CS)C(=O)O,6.63%,–

Compound,inhibition [1],inhibition [2] [%]
c1ccc(OCc2ccc(CCCN3CCOCC3)cc2)cc1,22.1%,–
COc1ccc([C@]2(O)CC[C@H](N3CC[C@@H](NC(=O)CNC(=O)c4cccc(C(F)(F)F)c4)C3)CC2)cn1,0.65%,–
O=C(/C=C/c1ccccc1)NC(NC(=S)Nc1cccc2cccnc12)C(Cl)(Cl)Cl (stereo not drawn),3.55%,–
Cc1cn2nc([C@@H]3CCCCN3C(=O)c3cc(Cl)ccc3NS(C)(=O)=O)cc2nc1N1CC[C@H](N)C1,-2.52%,–
CN1C[C@@H]2CN(c3ccc(-c4ccccc4)nn3)C[C@@H]2C1,57.6%,–
O=C(Nc1ccc(Br)cc1)c1cc(Br)cc(Br)c1O,47.3%,–
N=C(N)Nc1ccc(C(=O)Oc2ccc3cc(C(=N)N)ccc3c2)cc1,98.3%,–
O=C(NNc1ccccc1)c1ccncc1,-5.35%,–
O=C(CC1CC(c2ccc(F)cc2F)=NO1)N1CCOCC1 (racemic),64.3%,–
COc1cc(OC)c(/C=C2/C(=O)Nc3ccccc32)c(OC)c1,-2.63%,–
O=C(CCBr)N1CC[N+]2(CC1)CC[N+]1(CCN(C(=O)CCBr)CC1)CC2,0.06%,–
COc1ccc(NS(=O)(=O)c2ccc(/N=N/c3ccc(O)c(C(=O)O)c3)cc2)nn1,-4.06%,–
O=C(/C=C/c1cccc(F)c1)NC1CC1,8.47%,–
CCCSc1ccc2[nH]c(NC(=O)OC)nc2c1,41.8%,–
N#CC(c1ccccc1)(c1ccccc1)c1ccccc1Cl,-3.49%,–
O=[N+]([O-])c1cn2c(n1)OC[C@@H](OCc1ccc(-c3ccc(OC(F)(F)F)cc3)nc1)C2,4.86%,–
COCCN1CCC(C(=O)NO)(S(=O)(=O)c2ccc(Oc3ccc(OC(F)(F)F)cc3)cc2)CC1,1.97%,–
CN(C)C(=S)SC(=S)N(C)C,12.2%,–
